{"source": "paper PMC4336329", "about": "(PLoS ONE, 2015)", "note": "The whole screen tested about 310,000 compounds, of which about 14,000 (4.5%) showed an effect of 50% or more. The effect is printed as a negative number. This is one part of a sample in which strong results are shown more often than they occur.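 Further: peak tail current of the secondary pulse compared with the same well before compound.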", "data": [{"target": "human ether-à-go-go-related gene (hERG) potassium channel (human, UniProt Q12809)", "sequence (Q12809 whole entry, looked up)": "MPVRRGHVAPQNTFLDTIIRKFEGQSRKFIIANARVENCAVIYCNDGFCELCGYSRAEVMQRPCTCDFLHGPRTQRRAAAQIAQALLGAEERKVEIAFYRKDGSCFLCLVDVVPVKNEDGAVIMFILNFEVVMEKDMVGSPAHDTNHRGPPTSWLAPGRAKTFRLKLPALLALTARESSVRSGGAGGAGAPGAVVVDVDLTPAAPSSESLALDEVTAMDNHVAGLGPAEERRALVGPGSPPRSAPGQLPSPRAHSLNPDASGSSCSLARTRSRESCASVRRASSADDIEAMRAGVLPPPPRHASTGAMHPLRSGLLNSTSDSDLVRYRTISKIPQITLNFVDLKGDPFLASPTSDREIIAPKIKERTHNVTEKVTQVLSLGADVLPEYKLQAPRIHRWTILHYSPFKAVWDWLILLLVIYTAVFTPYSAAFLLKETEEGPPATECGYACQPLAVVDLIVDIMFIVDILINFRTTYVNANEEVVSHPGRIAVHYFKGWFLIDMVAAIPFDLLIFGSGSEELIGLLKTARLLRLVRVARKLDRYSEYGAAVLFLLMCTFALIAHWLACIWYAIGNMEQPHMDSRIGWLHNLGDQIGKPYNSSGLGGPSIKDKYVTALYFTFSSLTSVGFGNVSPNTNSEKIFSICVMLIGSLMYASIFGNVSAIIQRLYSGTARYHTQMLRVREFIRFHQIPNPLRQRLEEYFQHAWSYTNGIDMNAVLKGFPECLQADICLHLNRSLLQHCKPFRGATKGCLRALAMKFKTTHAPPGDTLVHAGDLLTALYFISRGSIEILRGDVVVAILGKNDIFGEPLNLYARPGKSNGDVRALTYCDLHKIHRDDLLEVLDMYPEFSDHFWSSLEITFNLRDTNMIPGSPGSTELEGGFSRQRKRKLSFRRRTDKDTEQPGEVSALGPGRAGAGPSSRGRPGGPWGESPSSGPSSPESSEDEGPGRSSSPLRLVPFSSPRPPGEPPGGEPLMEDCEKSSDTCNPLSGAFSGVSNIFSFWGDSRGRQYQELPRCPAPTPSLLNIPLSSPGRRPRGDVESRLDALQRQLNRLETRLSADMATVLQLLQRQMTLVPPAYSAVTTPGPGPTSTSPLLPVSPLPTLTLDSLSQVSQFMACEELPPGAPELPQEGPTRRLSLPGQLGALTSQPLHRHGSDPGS", "assay": "primary screen, population patch clamp on CHO cells stably expressing hERG; higher = less effect of the substance", "units": {"hERG current change (%, negative = inhibition) at 10uM": "%"}, "values": [{"smiles": "CC1CCCCN1C(=O)c1c([N+](=O)[O-])cnn1C", "note": "(centres unmarked)", "hERG current change (%, negative = inhibition) at 10uM": 18.7}, {"smiles": "O=C(Nc1cc(C(F)(F)F)ccc1N1CCOCC1)c1cccnc1", "hERG current change (%, negative = inhibition) at 10uM": -42.3}, {"smiles": "N#Cc1cccc(NC(=O)CN2CCCCCC2)c1", "hERG current change (%, negative = inhibition) at 10uM": -10.9}, {"smiles": "Cc1nn(CC(=O)NCC(C)c2ccccc2)c(=O)c2cc3occc3n12", "note": "(centres unmarked)", "hERG current change (%, negative = inhibition) at 10uM": -3.5}, {"smiles": "COc1ccc(C2C(C(=O)c3ccc(C)o3)=C(O)C(=O)N2Cc2ccco2)cc1OC", "note": "(centres unmarked)", "hERG current change (%, negative = inhibition) at 10uM": 21}, {"smiles": "O=C(c1cc(F)ccc1F)C1CCCN(Cc2ccc3nonc3c2)C1", "note": "(centres unmarked)", "hERG current change (%, negative = inhibition) at 10uM": -12}, {"smiles": "COc1ccc(NC(=O)CN(C)C(=O)c2ccc3c(c2)NC(=O)CS3)cc1", "hERG current change (%, negative = inhibition) at 10uM": -10.2}, {"smiles": "COc1ccc(C(=O)NC2CCCCCC2)cc1S(=O)(=O)N1CCCc2ccccc21", "hERG current change (%, negative = inhibition) at 10uM": 11.3}, {"smiles": "COc1ccccc1N1CCN(C2CCCN(Cc3cccc(O)c3)C2)CC1", "note": "(centres unmarked)", "hERG current change (%, negative = inhibition) at 10uM": -9.65}, {"smiles": "CC1CCCCN1Cc1c(O)ccc2c(=O)c(-c3ccc(Cl)cc3)coc12", "note": "(centres unmarked)", "hERG current change (%, negative = inhibition) at 10uM": -69.1}, {"smiles": "COc1nnc(-c2ccc(N3CCOCC3)c(NC(=O)c3ccccc3)c2)c2ccccc12", "hERG current change (%, negative = inhibition) at 10uM": -19.5}, {"smiles": "CCc1cc2c(=O)nc3n(c2s1)Cc1ccccc1/C3=C(/O)c1cccc([N+](=O)[O-])c1", "hERG current change (%, negative = inhibition) at 10uM": -4.6}, {"smiles": "O=[N+]([O-])c1cccc(CSc2nc3ccccc3[nH]2)c1", "hERG current change (%, negative = inhibition) at 10uM": -15.6}, {"smiles": "COc1ccc(-c2[nH]ncc2CN2CCCC(C(=O)c3cccc(OC)c3)C2)cc1", "note": "(centres unmarked)", "hERG current change (%, negative = inhibition) at 10uM": -67.3}, {"smiles": "C=CCNC(=O)/C(=C/c1cccc([N+](=O)[O-])c1)NC(=O)c1ccccc1", "hERG current change (%, negative = inhibition) at 10uM": -31.2}, {"smiles": "O=C(CSc1nc2[nH]ncc2c(=O)[nH]1)Nc1ccc(Cl)c(Cl)c1", "hERG current change (%, negative = inhibition) at 10uM": 6.06}, {"smiles": "CCCOC(=O)c1ccccc1C(=O)OCCC", "hERG current change (%, negative = inhibition) at 10uM": -3.24}, {"smiles": "CCNC(=S)N/N=C/c1cccs1", "hERG current change (%, negative = inhibition) at 10uM": 6.26}, {"smiles": "COc1ccc(CN2CCOCCOCCOCCOCC2)cc1", "hERG current change (%, negative = inhibition) at 10uM": -36}, {"smiles": "COc1ccc(/C=N/NC(=O)c2ccc(NC(=O)c3ccccc3Br)cc2)cc1", "hERG current change (%, negative = inhibition) at 10uM": 6.43}, {"smiles": "CCN1CCN(c2nc3ccccc3nc2C(C#N)C(=O)OCc2ccccc2)CC1", "note": "(centres unmarked)", "hERG current change (%, negative = inhibition) at 10uM": -73.7}, {"smiles": "Cc1ccc(NC(=O)CS(=O)(=O)c2cn(CC(=O)N3CCOCC3)c3ccccc23)cc1", "hERG current change (%, negative = inhibition) at 10uM": -0.0981}, {"smiles": "COc1ccc(S(=O)(=O)n2c(CCN3CCOCC3)nc3ccccc32)cc1", "hERG current change (%, negative = inhibition) at 10uM": -59.2}, {"smiles": "COc1ccc(C(=O)Nn2c(CC(C)C)nc3cc(Cl)ccc3c2=O)c(OC)c1", "hERG current change (%, negative = inhibition) at 10uM": 13.4}, {"smiles": "COc1ccc(-c2[nH]ncc2CN2CCC(OCc3cccnc3)CC2)c(F)c1", "hERG current change (%, negative = inhibition) at 10uM": -37.1}, {"smiles": "FC(F)(F)c1cccc(N2CCN(c3ccc4nnc(-c5ccccc5)n4n3)CC2)c1", "hERG current change (%, negative = inhibition) at 10uM": -4.4}]}]}
